Common to all, as to design: scale not given: direction of the effect not stated beside the values
The target of assay [1] is Protein translocase subunit SecA (Escherichia coli (strain K12)) (UniProt P10408). Description: Assay to Identify E. coli SecA ATPase Inhibitors. The format is functional. The following applies: 30 µM.
Assay [2] deals with T1, Ubiquitin-activating enzyme e1, putative (Leishmania donovani (strain BPK282A1)) (UniProt E9BSI1).
T1 sequence (whole entry): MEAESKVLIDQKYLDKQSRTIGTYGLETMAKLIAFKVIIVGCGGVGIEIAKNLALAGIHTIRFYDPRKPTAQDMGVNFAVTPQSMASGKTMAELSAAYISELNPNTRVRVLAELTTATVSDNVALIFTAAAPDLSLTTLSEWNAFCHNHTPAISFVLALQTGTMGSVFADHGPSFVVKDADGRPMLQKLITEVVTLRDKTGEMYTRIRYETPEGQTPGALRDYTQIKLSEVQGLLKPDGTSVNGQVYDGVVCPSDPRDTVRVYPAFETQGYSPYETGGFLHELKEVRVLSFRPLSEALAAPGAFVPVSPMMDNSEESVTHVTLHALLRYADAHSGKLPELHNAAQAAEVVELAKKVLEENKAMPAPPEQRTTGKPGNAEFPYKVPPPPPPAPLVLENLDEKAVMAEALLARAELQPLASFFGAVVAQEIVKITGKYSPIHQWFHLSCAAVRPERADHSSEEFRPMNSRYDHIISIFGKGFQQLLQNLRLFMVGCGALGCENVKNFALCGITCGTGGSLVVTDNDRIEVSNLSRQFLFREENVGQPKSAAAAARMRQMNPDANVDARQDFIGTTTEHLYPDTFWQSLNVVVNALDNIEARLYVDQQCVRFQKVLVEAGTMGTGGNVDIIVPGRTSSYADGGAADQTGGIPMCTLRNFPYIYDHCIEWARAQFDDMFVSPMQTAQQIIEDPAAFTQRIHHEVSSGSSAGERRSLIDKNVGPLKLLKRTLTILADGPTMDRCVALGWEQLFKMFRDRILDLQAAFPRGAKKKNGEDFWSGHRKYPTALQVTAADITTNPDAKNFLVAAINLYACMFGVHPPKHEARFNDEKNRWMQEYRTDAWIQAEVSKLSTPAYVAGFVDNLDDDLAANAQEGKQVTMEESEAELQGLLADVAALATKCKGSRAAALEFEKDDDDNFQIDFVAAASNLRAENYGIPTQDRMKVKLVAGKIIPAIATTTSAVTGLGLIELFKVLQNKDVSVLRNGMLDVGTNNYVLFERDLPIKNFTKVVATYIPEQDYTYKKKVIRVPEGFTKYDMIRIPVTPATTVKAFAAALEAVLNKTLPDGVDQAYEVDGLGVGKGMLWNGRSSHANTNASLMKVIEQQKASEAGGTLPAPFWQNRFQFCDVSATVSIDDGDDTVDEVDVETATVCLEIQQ
Description: Leishmania donovani Ubiquitin Activating Enzyme (LdE1). The format is functional. To be noted: 30 µM.

Assay [3] concerns the target AMP-activated protein kinase, AMPK (Homo sapiens) (UniProt P54646+O43741+P54619+Q9UGJ0+Q9Y478+Q13131+Q9UGI9). The assay is described as follows: AMP-dependent Kinase enzyme assay. An in vitro enzyme assay that detects ADP turnover that is directly proportional to AMPK activity. This uses naive AMPK that is activated during the assay with MK-8722. In kind it is functional. To be noted: 30 µM.

Assay [4] deals with Sialic acid-binding Ig-like lectin 9 (Homo sapiens) (UniProt Q9Y336). Description: Hs-Siglec9 ALPHAscreen SOP 20170721. To be noted: 10 µM. A general note: In Alpha technology, singlet oxygen from a donor bead excites a nearby acceptor bead.
Sialic acid-binding Ig-like lectin 9 (Homo sapiens), sequence (Q9Y336 whole entry): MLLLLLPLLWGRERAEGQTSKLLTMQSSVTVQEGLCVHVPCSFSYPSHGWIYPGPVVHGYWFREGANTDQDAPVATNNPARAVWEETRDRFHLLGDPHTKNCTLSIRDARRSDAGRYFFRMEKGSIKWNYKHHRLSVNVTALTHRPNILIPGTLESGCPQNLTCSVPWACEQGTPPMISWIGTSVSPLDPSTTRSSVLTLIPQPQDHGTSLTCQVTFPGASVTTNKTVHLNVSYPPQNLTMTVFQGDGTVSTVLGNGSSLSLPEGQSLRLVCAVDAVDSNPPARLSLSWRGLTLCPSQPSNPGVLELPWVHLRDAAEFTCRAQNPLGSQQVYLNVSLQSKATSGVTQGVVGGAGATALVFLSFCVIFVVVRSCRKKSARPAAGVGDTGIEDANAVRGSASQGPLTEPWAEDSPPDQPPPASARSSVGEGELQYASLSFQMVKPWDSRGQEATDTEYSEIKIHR
For the next assay, the system named is Trypanosoma cruzi. Description: Trypanosoma cruzi phosphomannomutase and mannose-1-phosphate guanylyltransferase assay. In kind it is functional. To be noted: 10 µM.
Assay [5] deals with T2, Arginase-2, mitochondrial (Homo sapiens) (UniProt P78540).
T2 sequence (whole entry): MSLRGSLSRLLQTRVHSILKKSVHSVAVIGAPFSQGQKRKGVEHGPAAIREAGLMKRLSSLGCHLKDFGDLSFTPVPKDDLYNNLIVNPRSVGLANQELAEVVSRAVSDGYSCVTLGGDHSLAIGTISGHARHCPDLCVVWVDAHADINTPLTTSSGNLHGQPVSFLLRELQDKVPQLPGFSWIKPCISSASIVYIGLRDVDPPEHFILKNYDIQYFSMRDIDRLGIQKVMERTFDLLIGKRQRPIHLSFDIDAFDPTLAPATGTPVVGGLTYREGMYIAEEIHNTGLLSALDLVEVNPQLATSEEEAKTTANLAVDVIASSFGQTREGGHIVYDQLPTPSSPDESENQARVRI
The assay is described as follows: in vitro enzyme assay to detect the production of urea directly proportional to the activity of Arginase II. Note: in the data most compounds retested in dose-response had high values. In kind it is functional. The following applies: 33.3 µM.

For assay [6], the target named is T3, Proteasome subunit beta (Trypanosoma cruzi) (UniProt O96673).
T3 sequence (whole entry): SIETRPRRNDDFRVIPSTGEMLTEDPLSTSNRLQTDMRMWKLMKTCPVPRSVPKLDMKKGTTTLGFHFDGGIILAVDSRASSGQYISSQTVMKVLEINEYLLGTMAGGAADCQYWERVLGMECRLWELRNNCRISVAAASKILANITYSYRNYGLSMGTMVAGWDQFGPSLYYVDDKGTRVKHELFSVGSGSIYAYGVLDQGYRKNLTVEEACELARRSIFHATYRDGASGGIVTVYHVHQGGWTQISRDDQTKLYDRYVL
Description: Trypanosoma cruzi proteasome chymotrypsin-like activity (TcProtChymo) assay. Note: in the data most compounds retested in dose-response had high values. The format is functional. To be noted: 9.37 µM.

The species entered for the next assay is Homo sapiens. The assay is described as follows: To identify inhibition of the IFN signalling (Jak-Stat) pathway via expression of an eGFP reporter gene under the control of an IFN-stimulated response element (ISRE) containing MxA promoter. To be noted: 30 µM. In kind it is functional. A general note: A reporter such as luciferase makes a cellular process visible.

The target in assay [7] is T4, Tyrosyl-tRNA synthetase, putative (Trypanosoma cruzi (strain CL Brener)) (UniProt Q4DSP6).
T4 sequence (whole entry): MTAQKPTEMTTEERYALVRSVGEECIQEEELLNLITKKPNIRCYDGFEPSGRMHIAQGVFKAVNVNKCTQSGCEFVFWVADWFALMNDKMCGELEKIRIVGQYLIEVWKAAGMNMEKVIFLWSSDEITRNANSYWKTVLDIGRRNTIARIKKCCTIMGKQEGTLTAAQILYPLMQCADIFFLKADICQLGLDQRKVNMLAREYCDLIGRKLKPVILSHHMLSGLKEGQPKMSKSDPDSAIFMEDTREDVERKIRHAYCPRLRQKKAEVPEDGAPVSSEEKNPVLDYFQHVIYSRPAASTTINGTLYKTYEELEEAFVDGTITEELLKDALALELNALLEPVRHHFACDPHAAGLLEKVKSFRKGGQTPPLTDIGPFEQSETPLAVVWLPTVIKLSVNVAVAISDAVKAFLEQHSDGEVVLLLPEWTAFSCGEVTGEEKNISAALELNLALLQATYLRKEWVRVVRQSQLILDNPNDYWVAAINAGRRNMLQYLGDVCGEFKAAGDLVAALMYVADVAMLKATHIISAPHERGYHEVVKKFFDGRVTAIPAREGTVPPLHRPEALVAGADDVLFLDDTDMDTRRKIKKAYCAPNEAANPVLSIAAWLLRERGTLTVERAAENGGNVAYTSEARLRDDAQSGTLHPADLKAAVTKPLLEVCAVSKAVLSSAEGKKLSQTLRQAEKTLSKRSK
Description: Trypanosoma cruzi tyrosyl tRNA synthetase (TcYRS) _High Tyrosine SOP. Note: in the data most compounds retested in dose-response had high values. The following applies: 30 µM. The format is functional.

Assay [8] deals with T4, Tyrosyl-tRNA synthetase, putative (Trypanosoma cruzi (strain CL Brener)). The assay is described as follows: Trypanosoma cruzi tyrosyl tRNA synthetase (TcYRS) SOP. In kind it is functional. To be noted: 30 µM.
The target in assay [9] is Chromo domain-containing protein 1 (Saccharomyces cerevisiae (strain ATCC 204508 / S288c) (Baker's yeast)) (UniProt P32657). Description: ScCHD-1 Enzyme Inhibition Assay. Note: in the data most compounds retested in dose-response had high values. In kind it is functional. To be noted: 30 µM.
Chromo domain-containing protein 1 (Saccharomyces cerevisiae (strain ATCC 204508 / S288c) (Baker's yeast)), sequence (P32657 whole entry, the tested form may be a part): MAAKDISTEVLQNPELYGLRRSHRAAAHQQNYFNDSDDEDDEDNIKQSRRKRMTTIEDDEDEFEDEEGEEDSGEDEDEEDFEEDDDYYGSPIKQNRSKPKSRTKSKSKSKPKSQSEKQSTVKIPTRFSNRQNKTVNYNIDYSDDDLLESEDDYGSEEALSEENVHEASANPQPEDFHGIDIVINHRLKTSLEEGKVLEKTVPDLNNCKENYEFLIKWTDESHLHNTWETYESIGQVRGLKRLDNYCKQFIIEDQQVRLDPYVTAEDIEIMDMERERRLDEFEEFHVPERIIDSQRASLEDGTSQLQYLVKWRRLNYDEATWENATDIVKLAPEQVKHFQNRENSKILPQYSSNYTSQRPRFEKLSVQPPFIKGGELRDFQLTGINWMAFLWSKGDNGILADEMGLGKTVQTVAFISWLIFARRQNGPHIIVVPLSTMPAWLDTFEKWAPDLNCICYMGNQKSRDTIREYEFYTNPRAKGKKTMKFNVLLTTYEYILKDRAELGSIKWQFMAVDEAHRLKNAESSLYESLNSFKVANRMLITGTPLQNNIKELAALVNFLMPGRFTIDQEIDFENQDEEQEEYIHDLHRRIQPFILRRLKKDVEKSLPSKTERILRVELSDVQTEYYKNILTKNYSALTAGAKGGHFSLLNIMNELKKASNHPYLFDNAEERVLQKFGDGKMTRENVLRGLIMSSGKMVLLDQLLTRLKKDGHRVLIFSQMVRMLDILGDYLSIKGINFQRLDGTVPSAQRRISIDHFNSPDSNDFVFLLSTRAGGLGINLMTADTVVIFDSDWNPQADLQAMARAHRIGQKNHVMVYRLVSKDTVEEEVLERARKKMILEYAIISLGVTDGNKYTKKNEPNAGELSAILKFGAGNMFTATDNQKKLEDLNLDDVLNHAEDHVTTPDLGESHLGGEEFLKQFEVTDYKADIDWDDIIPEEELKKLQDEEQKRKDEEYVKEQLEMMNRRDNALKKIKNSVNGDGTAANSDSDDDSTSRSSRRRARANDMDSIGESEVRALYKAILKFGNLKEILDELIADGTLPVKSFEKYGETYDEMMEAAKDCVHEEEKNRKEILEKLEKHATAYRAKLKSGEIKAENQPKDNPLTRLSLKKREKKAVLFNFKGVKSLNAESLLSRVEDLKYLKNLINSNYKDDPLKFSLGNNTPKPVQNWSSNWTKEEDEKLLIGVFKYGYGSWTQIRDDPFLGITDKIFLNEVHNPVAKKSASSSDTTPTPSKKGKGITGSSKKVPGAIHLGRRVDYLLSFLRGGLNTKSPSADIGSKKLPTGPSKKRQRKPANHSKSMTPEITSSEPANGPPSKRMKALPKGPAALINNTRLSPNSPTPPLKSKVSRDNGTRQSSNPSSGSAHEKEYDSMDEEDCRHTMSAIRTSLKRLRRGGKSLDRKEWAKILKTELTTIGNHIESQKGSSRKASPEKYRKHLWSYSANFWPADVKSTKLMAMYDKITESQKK

For some of these results: Entries with a potency or affinity are not part of this list.

Protein translocase subunit SecA (Escherichia coli (strain K12)), sequence (P10408 whole entry): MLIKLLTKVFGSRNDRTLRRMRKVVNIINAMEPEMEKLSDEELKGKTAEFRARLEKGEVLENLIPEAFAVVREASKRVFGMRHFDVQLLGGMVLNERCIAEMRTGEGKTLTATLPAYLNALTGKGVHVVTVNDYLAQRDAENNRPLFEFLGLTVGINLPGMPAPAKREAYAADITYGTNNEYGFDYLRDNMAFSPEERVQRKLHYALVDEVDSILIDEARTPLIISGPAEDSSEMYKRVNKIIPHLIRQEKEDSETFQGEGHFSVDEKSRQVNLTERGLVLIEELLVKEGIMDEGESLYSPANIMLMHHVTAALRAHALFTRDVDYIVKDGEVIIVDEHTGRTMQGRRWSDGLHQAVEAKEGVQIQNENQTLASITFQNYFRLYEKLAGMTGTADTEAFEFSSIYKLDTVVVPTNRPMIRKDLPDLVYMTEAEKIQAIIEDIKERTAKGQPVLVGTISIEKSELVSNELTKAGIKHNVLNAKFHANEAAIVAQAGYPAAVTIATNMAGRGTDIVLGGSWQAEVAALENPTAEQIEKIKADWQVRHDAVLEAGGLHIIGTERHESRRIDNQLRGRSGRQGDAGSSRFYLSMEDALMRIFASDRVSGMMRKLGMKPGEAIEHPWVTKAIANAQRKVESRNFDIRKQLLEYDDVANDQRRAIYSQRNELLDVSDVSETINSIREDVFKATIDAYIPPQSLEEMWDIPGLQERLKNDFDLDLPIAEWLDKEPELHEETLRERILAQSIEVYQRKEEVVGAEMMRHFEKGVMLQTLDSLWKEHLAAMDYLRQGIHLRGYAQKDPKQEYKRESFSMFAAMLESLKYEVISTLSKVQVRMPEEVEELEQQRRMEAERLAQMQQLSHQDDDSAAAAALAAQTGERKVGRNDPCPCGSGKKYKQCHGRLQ

Turning to `Cc1cc(-c2cnc(NC3CCCC3)nc2-c2ccoc2C)on1`, the Percent Effect was -2.76% in assay [1]; 14.9% in assay [2]; 65.2% in assay [3]; 4.01% in assay [4]; 0.395% with Trypanosoma cruzi; -0.696% in assay [5]. For the same compound, the Percent Effect in [6] was 5.77%; in the assay filed under Homo sapiens it was 14.7%; in [7], 6.45%; in assay [8] it was 3.9%; in assay [9], -16%.
For `COc1ccccc1C(O)CNC(=O)NCc1cccnc1OC` (stereo unspecified), the Percent Effect in assay [1] is -5.38%; in [2] it was 12.7%; in assay [3], 3.02%; in assay [4], -9.15%; with Trypanosoma cruzi it was -7.84%; in assay [5], -0.38%. The Percent Effect in [6] is 6.63%; in the assay filed under Homo sapiens, 30.3%; in assay [7], 1.48%; in [8], 13.9%; in assay [9] it was -5.07%.
As to `CC(C)N1CCC(Cc2cc(-c3ccccc3C(=O)O)ncn2)CC1`, the Percent Effect in assay [1] was -1.66%; in assay [2], 52.7%; in assay [3], 4.35%; in assay [4] it was -7.29%; in the assay on Trypanosoma cruzi it was -0.988%; in assay [5], 2.09%. In addition, the Percent Effect is 5.3% in assay [6]; 17.4% in the assay listed under Homo sapiens; 4.3% in [7]; 6.49% in [8]; -7.12% in [9].
In the case of `Cc1cnn(CC2CCCCN2C(=O)c2cc(C(N)=O)cs2)c1` (stereo unspecified), the Percent Effect in assay [1] is -8.81%; in [2] it was 1.27%; in assay [3], 1.77%; in assay [4] it was -2.33%; in the assay with Trypanosoma cruzi, 0.308%; in assay [5], -2.37%. Also, the Percent Effect is 8.4% in assay [6]; 17.1% in the assay listed under Homo sapiens; -1.04% in assay [7]; -5.06% in assay [8]; -0.902% in assay [9].
For the compound `CCOC(=O)N1CCN(C(=O)CCn2ccc3c(OC)cccc32)CC1`, the Percent Effect in assay [1] was -0.914%; in [2], 0%; in assay [3] it was -4.91%; in assay [4] it was 2.66%; with Trypanosoma cruzi, -6.91%; in assay [5] it was -10.7%. For the same compound, the Percent Effect in assay [6] is 15.8%; in the assay listed under Homo sapiens, 35%; in [7], 2.13%; in assay [8], -2.6%; in assay [9], -1.25%.
As to `CS(=O)(=O)c1ccccc1C(=O)NCC1Cc2ccccc2O1` (stereo unspecified), the Percent Effect is -1.96% in assay [1]; 11% in assay [2]; -2.95% in assay [3]; 0.634% in assay [4]; -4.31% in the assay on Trypanosoma cruzi; 0.455% in assay [5]. Moreover, the Percent Effect was 19% in assay [6]; 20.8% in the assay filed under Homo sapiens; 4.3% in [7]; 7.5% in [8]; -5.76% in assay [9].
Regarding `CCOCCCNC(=O)c1ccccc1S(C)(=O)=O`, the Percent Effect in assay [1] was -4.36%; in assay [2], 0%; in [3], 7.43%; in [4] it was 5.86%; with Trypanosoma cruzi, 2.82%; in assay [5], -8.28%. The Percent Effect in [6] was 11.6%; in the assay filed under Homo sapiens it was -12.4%; in assay [7], 1.06%; in assay [8] it was 5.2%; in assay [9], 0.767%.
Take `Cn1ccnc1CN1CCCC(Cc2ccccn2)C1` (stereo unspecified): the Percent Effect in assay [1] is -7.44%; in assay [2], 20.3%; in assay [3] it was -4.84%; in assay [4] it was 1.21%; in the assay on Trypanosoma cruzi, 4.94%; in assay [5] it was -2.55%. In addition, the Percent Effect in assay [6] was 13.6%; in the assay filed under Homo sapiens it was 1.89%; in assay [7], 4.3%; in [8], 16.9%; in [9] it was -20.2%.
Turning to `CNC(=O)c1cc2c(nc1NCC1CC1)CCN(c1ccncn1)CC2`, the Percent Effect in assay [1] is -4.02%; in assay [2], 1.33%; in [3], 11.9%; in [4], 4.48%; in the assay with Trypanosoma cruzi, -1.57%; in assay [5] it was -4.05%. For the same compound, the Percent Effect in assay [6] is 9.61%; in the assay listed under Homo sapiens, 35.2%; in [7] it was 1.06%; in assay [8], 0%; in [9], -5.29%.
On to `CCc1c(C(=O)NCC2CCS(=O)(=O)C2)cnn1-c1ccc(C)cc1` (stereo unspecified), for which the Percent Effect was -3.51% in assay [1]; 17.7% in assay [2]; -2.2% in assay [3]; -1.25% in assay [4]; 2.74% with Trypanosoma cruzi; 4.94% in assay [5]. Besides, the Percent Effect in [6] is 2.54%; in the assay filed under Homo sapiens, 5.86%; in assay [7], 5.42%; in [8], 21.5%; in assay [9], -6.44%.
Take `Cc1nccc(-c2cccc(NCC(=O)N3CCCCCCC3)c2)n1`: the Percent Effect in [1] is -8%; in [2], -5.26%; in assay [3] it was 11.7%; in assay [4] it was -8.15%; in the assay on Trypanosoma cruzi, -0.28%; in assay [5], -0.36%. In addition, the Percent Effect in assay [6] is 5.16%; in the assay listed under Homo sapiens it was 28.6%; in assay [7], 2.46%; in [8], -1.24%; in [9], -1.53%.

(Values after ChEMBL document CHEMBL3988442, “University of Dundee, Small-Polar-MMV Screening Library” (2021).)
